# Measurements published in paper PMC4336329 (PLoS ONE, 2015).
# Screen size: about 310,000 compounds; about 14,000 (4.5%) showed an effect of 50% or more. The effect is printed as a negative number. What follows is part of a selection rich in strong results, with near analogues and random picks from the rest.
# Molecular target: human ether-à-go-go-related gene (hERG) potassium channel (human, UniProt Q12809)
# Assay: primary screen, population patch clamp on CHO cells stably expressing hERG; higher = less effect of the substance
# 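Further: peak tail current of the secondary pulse compared with the same well before compound.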
# Sequence of human ether-à-go-go-related gene (hERG) potassium channel (Q12809 whole entry, looked up): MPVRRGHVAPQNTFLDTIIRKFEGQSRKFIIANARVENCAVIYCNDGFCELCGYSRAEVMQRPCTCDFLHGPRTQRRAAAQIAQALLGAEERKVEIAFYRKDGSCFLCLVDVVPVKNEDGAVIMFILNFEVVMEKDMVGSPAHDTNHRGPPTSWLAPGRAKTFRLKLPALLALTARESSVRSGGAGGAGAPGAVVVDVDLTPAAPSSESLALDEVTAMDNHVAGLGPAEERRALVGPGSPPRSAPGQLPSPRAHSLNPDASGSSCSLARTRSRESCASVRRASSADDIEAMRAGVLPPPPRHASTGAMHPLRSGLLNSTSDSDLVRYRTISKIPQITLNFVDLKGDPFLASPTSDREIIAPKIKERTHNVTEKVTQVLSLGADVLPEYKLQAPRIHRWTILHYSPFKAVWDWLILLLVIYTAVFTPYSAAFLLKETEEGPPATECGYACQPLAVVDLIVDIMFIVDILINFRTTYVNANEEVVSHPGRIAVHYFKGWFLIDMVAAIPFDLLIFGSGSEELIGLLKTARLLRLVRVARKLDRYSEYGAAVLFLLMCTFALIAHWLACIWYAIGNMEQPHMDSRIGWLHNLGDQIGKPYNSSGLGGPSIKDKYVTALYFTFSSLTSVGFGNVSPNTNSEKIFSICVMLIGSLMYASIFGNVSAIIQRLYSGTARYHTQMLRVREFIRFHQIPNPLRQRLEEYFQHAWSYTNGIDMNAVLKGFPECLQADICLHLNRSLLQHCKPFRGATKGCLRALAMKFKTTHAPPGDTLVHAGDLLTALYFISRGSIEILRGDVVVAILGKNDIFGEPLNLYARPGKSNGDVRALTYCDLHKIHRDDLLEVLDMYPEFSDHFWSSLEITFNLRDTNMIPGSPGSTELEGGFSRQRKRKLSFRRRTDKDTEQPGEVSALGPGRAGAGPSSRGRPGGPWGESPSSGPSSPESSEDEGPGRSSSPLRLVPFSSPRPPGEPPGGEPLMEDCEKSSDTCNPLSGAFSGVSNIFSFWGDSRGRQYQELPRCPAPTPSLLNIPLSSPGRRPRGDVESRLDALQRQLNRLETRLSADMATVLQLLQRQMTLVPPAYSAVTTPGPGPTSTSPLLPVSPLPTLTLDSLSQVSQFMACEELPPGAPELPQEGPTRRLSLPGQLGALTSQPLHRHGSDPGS
row,Compound,"hERG current change (%, negative = inhibition) at 10uM [%]"
1,COc1ccc2cc(C#N)c(SCC(=O)N3CC(=O)Nc4ccccc43)nc2c1,14.9
2,Cc1cc(N2CCC(C(=O)Nc3ccc(F)cc3)CC2)nc(-c2ccccc2)n1,-32.9
3,Cc1nc2nc(NC(=O)c3ccco3)nn2c(C)c1Cl,-1.18
4,O=C(COC(=O)CCNS(=O)(=O)c1cccc(C(F)(F)F)c1)NC(=O)NC1CCCCC1,-14.4
5,CCOc1ccc(NC(=O)CN2CCCC2c2cccs2)cc1S(=O)(=O)N1CCCCC1 (centres unmarked),-11.8
6,COc1cc(NC(=O)C/C(C)=N/NC(=O)c2cccc(O)c2)c(OC)cc1Cl,-8.16
7,CC(C)CCN1CCN(Cc2nc(-c3ccccc3)cs2)CC1CCO (centres unmarked),-62.7
8,O=C(c1ccc(Oc2cc(Cl)cc(Cl)c2)o1)N1CCCCC1,-7.03
9,COc1cccc(CC(NC(C)=O)C(=O)NC2CCN(c3c(Cc4ccccc4)c(C)nc4ncnn34)CC2)c1 (centres unmarked),-0.458
10,COc1cc(C(=O)N/N=C/c2ccc(OC(=O)c3ccccc3Cl)cc2)ccc1O,-10.5
11,Cl.c1ccc(SCCN2CCN(c3ccccc3)CC2)cc1,-10.9
12,NC(=O)CN1CCN(Cc2ccc3c(c2)OCO3)CC1,30.6
13,CCOC(=O)C1=C(N)OC2=C(C(=O)CCC2)C1c1cccs1 (centres unmarked),1.13
14,COc1ccccc1NC(=S)N/N=C1\CC(C)(C)Oc2ccc(O)cc21,0.968
15,O=c1c(C=NCCCO)c(-c2ccccc2)[nH]n1-c1nc2ccccc2s1,-72.6
16,CCOC(=O)c1cc(-c2ccc(N3CCOCC3)cc2)nn1-c1ccccc1C(=O)O,5.59
17,CCN(CC(=O)NCc1ccc(F)cc1)C(=O)c1oc2ccccc2c1C,-43.9
18,O=C(CC1C(=O)NCCN1Cc1cccc(Oc2ccccc2)c1)NCCc1cscn1 (centres unmarked),8.01
19,COC(=O)COc1cccc(/C=N/NC(=O)CCSc2ccccc2)c1,-15.7
20,CCN(CC)CCn1c(NC(=O)c2ccc(C)cc2)nc2ccccc21,-63.2
21,Fc1ccc(-c2cn(-c3ccccc3)c3[n+]2CCS3)cc1.O.[Br-],-45.3
22,S=C(Nc1ccccc1Oc1ccccc1)NC1CCCC1,-0.79

row,Compound,"hERG current change (%, negative = inhibition) at 10uM [%]"
1,COc1ccc(N2CCN(C(=O)CCc3nnc4ccc(N5CCC(C)CC5)nn34)CC2)cc1,-66.1
2,O=C(O)CSc1nc(SCc2ccccc2Cl)nc2c1CCCC2,15.4
3,CC(C)CN(CC(C)C)C(=O)CN1c2cccc3cccc(c23)S1(=O)=O,18.1
4,CN1CCN(CC(O)(c2ccc(Cl)cc2)c2ccc(Cl)cc2)CC1,-73.3
5,COc1ccc(N2CCN(Cc3cc(=O)oc4cc(-c5ccccc5)c(O)cc34)CC2)cc1,-0.18
6,COc1ccc(CSc2ncn[nH]2)cc1[N+](=O)[O-],2.83
7,CC(C)=CCN1CCN(Cc2nc(-c3ccccc3)cs2)CC1CCO (centres unmarked),-60.4
8,CC(C)CCN1CC(C(=O)N2CCN(c3ccc(F)cc3)CC2)CC1=O (centres unmarked),-25.4
9,COc1ccc(-c2nc(CS(=O)CC(=O)NC(C)CCc3ccccc3)c(C)o2)cc1OC (centres unmarked),-16.8
10,CCOC(=O)C1CSC(CC(=O)Nc2ccc(OCC)cc2)C(=O)N1 (centres unmarked),-5.69
11,C/C=C/C(=O)N1CC2(CC(c3cccc(NC(=O)COc4ccc(Cl)cc4)c3)=NO2)C[C@@H]1C(N)=O (some centres unmarked),-41.4
12,O=C(COc1ccc(Br)cc1)Nc1ccc(CN2CCOCC2)cc1,-40.6
13,Cc1ccc(Nc2cc(C)nc3c(C)cccc23)cc1,-53.3
14,COc1ccc(C(=O)N2CCN(CCNC(=O)C(=O)Nc3ccc(F)cc3)CC2)cc1OC,-61.5
15,CCOC(=O)c1ccc(NC(=O)c2ccc3c(c2)C(=O)N(CC2CCCO2)C3=O)cc1 (centres unmarked),-1.87
16,CC(C)c1cc(C(=O)N2CCCC(CCC(=O)N3CCN(c4ccccn4)CC3)C2)no1 (centres unmarked),-36.8
17,Cc1ccc(C2(c3ccccc3)NC(=O)N(CC(=O)NC3(C#N)CCCC3)C2=O)cc1C (centres unmarked),-63.4
18,O=C(C1CCCN(CCCc2ccccc2)C1)N1CCCCC1 (centres unmarked),-38.8
19,CC(=O)n1cc([C@H]2C=C(C(=O)N3CCN(Cc4ccc5c(c4)OCO5)CC3)O[C@@H](OCc3ccc(CO)cc3)C2)c2ccccc21,3.43
20,Cc1ccc(C)c(NS(=O)(=O)c2cc3c4c(c2)CC(=O)N4CCC3)c1,4.86
21,Cc1cc(C)cc(NC(=O)C(OC(=O)Cn2cnc3c2c(=O)n(C)c(=O)n3C)c2ccccc2)c1 (centres unmarked),-69.7
22,Cl.N=c1n(CCO)c2ccccc2n1Cc1ccccc1Cl,-20

row,Compound,"hERG current change (%, negative = inhibition) at 10uM [%]"
1,CC1Cc2ccccc2N1S(=O)(=O)c1cccc(C(=O)NC2CC2)c1 (centres unmarked),-40
2,O=C(Cn1cnc2ccccc2c1=O)NCCC(=O)Nc1ccc2c(c1)OCO2,16.4
3,Cc1cccc(C)c1NC(=O)C(c1ccccc1)N1CCN(C(=O)c2ccco2)CC1 (centres unmarked),-22.8
4,CN(C)CCn1c(NCc2ccc3c(c2)OCO3)nc2ccccc21.Cl,-59.5
5,COCCNC(=O)c1cc(Sc2nnc(C)s2)nc2ccccc12,-18.2
6,CCOC(=O)C1(Cc2ccccc2C(F)(F)F)CCN(C2CCN(C(C)C)CC2)CC1,-36.6
7,Cc1ccc(NC(=O)C2(c3ccccc3)CCOCC2)cc1,9.1
8,COc1cccc(CN2CC(C(=O)NCCc3ccc(C)s3)CCC2=O)c1 (centres unmarked),-26.5
9,Cn1c(=O)n(C)c2cc([N+](=O)[O-])c(N3CCN(C(=O)c4ccc(Cl)cc4)CC3)cc21,-65.9
10,Cc1cccc(NS(=O)(=O)c2ccc(OCC(=O)N3CCCC3)cc2)c1,-19.1
11,Cc1ccc(S(=O)(=O)N2CCCN(C(=O)c3ccc(-n4cccn4)cc3)CC2)cc1,-74.2
12,CCn1cc([N+](=O)[O-])c(C(=O)NCc2ccc(Cl)cc2)n1,-6.18
13,NC1=NC[C@@H](Cc2ccc(O)cc2)N1CCCCC1CCCCC1,-18.6
14,O=C(NCc1ccccc1)C1Cc2ccccc2CN1C(=O)c1ccco1 (centres unmarked),-12.2
15,CCOC(=O)C1CCCN(C(=O)c2ccc(Cn3c(=S)[nH]c4cc(C(=O)OC)ccc4c3=O)cc2)C1 (centres unmarked),10.6
16,Cn1c(CN2CCOCC2)nc2cc(NC(=O)c3ccccc3Cl)ccc21,-10.4
17,CC1(C)OC(=O)C(=CNc2cccc(C(=O)O)c2)C(=O)O1,18.7
18,COC(=O)CSc1nc(C)cc(N2CCOCC2)n1,7.89
19,Cc1ccc(C)c(OCC(=O)N2CCN(C(=O)c3ccco3)CC2)c1,-8.23
20,CCOC(=O)N1CCC(N2C(=O)c3ccccc3C2Nc2ccc(C)cc2)CC1 (centres unmarked),-32.8
21,COc1ccc(Cc2noc(CN3CCN(Cc4csc(C)n4)CC3)n2)cc1OC,18.2
